Assay [1] deals with Wnt5a (protein binding on small-molecule microarray). In words: Wnt5a binders on small-molecule microarray, primary screen, biophysical, 635/667 nm fluorescence (AID 1142).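 Note: fluorescence read at 667 nm with signal to noise per printed feature.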 Conditions: 635 nm fluorescence, higher = more signal.
The nature of assay [2]: cell viability in Huh7 cells, primary screen, cytotoxicity control for HCV replication inhibitor project, CellTiter-Glo luminescence, basal, 48 h (AID 1143).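 Note: Huh7 hepatoma cells carrying a hepatitis C replication reporter with no stimulus; test concentration not given here.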 The settings on record: Huh7 HCV replicon, higher = more signal, called active from +8 up or from −8 down. Background: ATP-based viability assays read luminescence as a measure of living cells.
Assay [3] can be described thus: P. aeruginosa biofilm formation inhibitors, primary screen, PAO1 strain, BacTiter-Glo luminescence, LB-PBS (AID 1144). Conditions: 12 h, higher = more signal.
A short description of assay [4]: CREB reporter modulators without forskolin, primary screen, cell-based, PC12, CRE-LacZ reporter, unstimulated (AID 1145). The settings on record: no forskolin, luminescence, 4.5 h, higher = more signal, called active from +8 up or from −8 down.
Assay [5] in a line: CREB reporter modulators under forskolin, primary screen, cell-based, PC12, CRE-LacZ reporter, forskolin-stimulated (AID 1146).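 Note: PC12 cells with 6xCRE LacZ reporter stimulated by forskolin 10 µM; beta-galactosidase reporter signal reflecting CREB driven transcription.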 The settings on record: luminescence, 4.5 h, higher = more signal, called active from +8 up or from −8 down.
Assay [6] deals with Streptavidin (Streptomyces avidinii) (UniProt P22629). In words: streptavidin binders on small-molecule microarray, primary screen, artefact control for SMM compound annotation, biophysical, 635/667 nm fluorescence (AID 1147).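 Note: signal reflects streptavidin binding to arrayed compounds as a control protein.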 Conditions: streptavidin binding, higher = more signal.
Streptavidin (Streptomyces avidinii), sequence (P22629 whole entry, looked up): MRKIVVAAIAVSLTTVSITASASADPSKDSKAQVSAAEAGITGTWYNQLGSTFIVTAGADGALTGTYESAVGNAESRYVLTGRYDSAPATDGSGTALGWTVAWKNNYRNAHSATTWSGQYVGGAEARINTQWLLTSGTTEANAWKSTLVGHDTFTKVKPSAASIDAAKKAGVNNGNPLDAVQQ
Assay [7] can be described thus: small-molecule binders of probe aInhba, primary screen, biochemical, small-molecule microarray, 635/667 nm fluorescence (AID 1148).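 Note: score merges 667nm spot fluorescence with signal-to-noise for antibody binding to printed compounds.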 Conditions: higher = more signal.
The target of assay [8] is Torsin-1A (Homo sapiens) (UniProt O14656). Nature of the assay: torsin A binders from cell lysate, primary screen, small-molecule microarray, wild-type, 635/667 nm (AID 1149). Conditions: COS7 hTOR1A-WT lysate, 635 nm fluorescence, higher = more signal.
Torsin-1A (Homo sapiens), sequence (O14656 whole entry, looked up): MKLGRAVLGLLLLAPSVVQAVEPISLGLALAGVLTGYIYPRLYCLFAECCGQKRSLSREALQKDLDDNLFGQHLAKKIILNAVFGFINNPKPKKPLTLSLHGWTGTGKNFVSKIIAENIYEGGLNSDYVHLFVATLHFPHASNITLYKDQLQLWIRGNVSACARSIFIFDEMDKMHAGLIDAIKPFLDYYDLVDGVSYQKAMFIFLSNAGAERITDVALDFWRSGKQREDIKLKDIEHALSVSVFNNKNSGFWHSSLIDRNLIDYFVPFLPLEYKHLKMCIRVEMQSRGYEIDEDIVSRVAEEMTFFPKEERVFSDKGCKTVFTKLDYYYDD
The target is the same in assay [9]. Nature of the assay: small-molecule binders of mutant TOR1A in lysate, primary screen, cell lysate, small-molecule microarray, COS7 lysate, 635/667 nm fluorescence (AID 1150).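 Note: score pools 667 nm emission and signal to noise measuring lysate protein binding.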 The settings on record: COS7 hTOR1A mutant lysate, 635 nm fluorescence, higher = more signal.
In assay [10] the test system is Sonic hedgehog protein (Shh). In words: small-molecule binders of Shh protein, primary screen, biochemical, small-molecule microarray, 635/667 nm fluorescence (AID 1151).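 Note: Shh protein binding to compounds spotted on small-molecule microarray slides; score combines spot fluorescence intensity with signal-to-noise across triplicate slides.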 Conditions: small-molecule microarray binding, 635 nm fluorescence; higher = more signal.
Assay [11] in a line: E. coli DRC41 culture turbidity changes, primary screen, E. coli filamentation inducer project, strain DRC41, OD650, 48 h (AID 1152).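 Note: E. coli MC1000 strain DRC41 lacking acrAB efflux pump and sulA.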 The settings on record: E. coli DRC41 (acrAB sulA), higher = more signal, called active from +8 up or from −8 down.
Assay [12] in a line: small-molecule binders of probe aLefty1, primary screen, biochemical, small-molecule microarray, 635/667 nm fluorescence (AID 1153).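 Note: score merges spot fluorescence with signal-to-noise ratio from the scanned slide images.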 The settings on record: higher = more signal.
The nature of assay [13]: PSAC antagonists in infected red cells, primary screen, cell-based, P. falciparum Indochina, OD700, 1 h (AID 1154). The settings on record: P. falciparum Indochina infected RBC osmotic lysis, higher = more signal, called active from +8 up or from −8 down.
Assay [14] in a line: PSAC antagonists in infected red cells, primary screen, cell-based, P. falciparum Indochina, OD700, 2 h (AID 1155).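 Note: lysis reports solute entry through the parasite surface anion channel PSAC; channel blockers reduce lysis of infected cells.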 Conditions: P. falciparum Indochina infected erythrocytes, osmotic lysis OD700; higher = more signal, called active from +8 up or from −8 down.
Assay [15] can be described thus: osmotic lysis modulators in infected erythrocytes, primary screen, PSAC antagonist project, cell-based, P. falciparum Indochina, OD700, 3 h (AID 1156). The settings on record: higher = more signal, called active from +8 up or from −8 down.
Assay [16] in a line: PSAC antagonists in infected red cells, primary screen, cell-based, P. falciparum Indochina, OD700, 18 h (AID 1157). The settings on record: P. falciparum Indochina infected erythrocytes, osmotic lysis OD700, 18 h; higher = more signal, called active from +8 up or from −8 down.
Assay [17] is described as follows: modulators of S6 phosphorylation in cells, primary screen, cell-based, A549, cytoblot, luminescence, serum-stimulated (AID 1158).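 Note: serum-stimulated A549 lung adenocarcinoma cells; signal is phosphorylated S6 detected by cytoblot immunostaining with HRP secondary.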 Conditions: A549 phospho-S6 cytoblot, 5 h, higher = more signal.
In assay [18] the target is NADPH oxidase 2 (Homo sapiens) (UniProt P04839). Nature of the assay: NOX2-dependent H2O2 signal modulators, primary screen, NOX inhibitor project, cell-based, HEK293-NOX2, PMA-stimulated, Amplex Red fluorescence (AID 1159). Note: test concentration not given here. Conditions: 45 min, higher = more signal, called active from +8 up or from −8 down.
NADPH oxidase 2 (Homo sapiens), sequence (P04839 whole entry, looked up): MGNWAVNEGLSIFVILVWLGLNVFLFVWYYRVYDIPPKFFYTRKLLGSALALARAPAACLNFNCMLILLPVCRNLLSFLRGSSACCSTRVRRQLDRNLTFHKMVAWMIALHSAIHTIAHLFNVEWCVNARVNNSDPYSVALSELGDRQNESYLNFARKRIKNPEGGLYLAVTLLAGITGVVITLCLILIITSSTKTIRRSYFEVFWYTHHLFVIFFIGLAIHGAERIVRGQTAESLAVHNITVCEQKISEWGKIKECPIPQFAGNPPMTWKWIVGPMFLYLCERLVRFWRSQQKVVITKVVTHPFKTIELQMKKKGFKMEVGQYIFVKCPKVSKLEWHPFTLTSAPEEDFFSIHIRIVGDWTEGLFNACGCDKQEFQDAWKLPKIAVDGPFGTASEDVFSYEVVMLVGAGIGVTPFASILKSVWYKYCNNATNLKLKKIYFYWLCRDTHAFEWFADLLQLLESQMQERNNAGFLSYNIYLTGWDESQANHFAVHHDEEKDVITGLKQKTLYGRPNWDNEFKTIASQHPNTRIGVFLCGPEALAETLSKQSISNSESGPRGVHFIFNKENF
Assay [19] deals with NADPH oxidase 4 (Homo sapiens) (UniProt Q9NPH5). In words: NOX4-dependent H2O2 signal modulators, primary screen, NOX inhibitor project, cell-based, HEK293-NOX4, tetracycline-induced, Amplex Red fluorescence (AID 1160). Conditions: 45 min, higher = more signal, called active from +8 up or from −8 down.
NADPH oxidase 4 (Homo sapiens), sequence (Q9NPH5 whole entry, looked up): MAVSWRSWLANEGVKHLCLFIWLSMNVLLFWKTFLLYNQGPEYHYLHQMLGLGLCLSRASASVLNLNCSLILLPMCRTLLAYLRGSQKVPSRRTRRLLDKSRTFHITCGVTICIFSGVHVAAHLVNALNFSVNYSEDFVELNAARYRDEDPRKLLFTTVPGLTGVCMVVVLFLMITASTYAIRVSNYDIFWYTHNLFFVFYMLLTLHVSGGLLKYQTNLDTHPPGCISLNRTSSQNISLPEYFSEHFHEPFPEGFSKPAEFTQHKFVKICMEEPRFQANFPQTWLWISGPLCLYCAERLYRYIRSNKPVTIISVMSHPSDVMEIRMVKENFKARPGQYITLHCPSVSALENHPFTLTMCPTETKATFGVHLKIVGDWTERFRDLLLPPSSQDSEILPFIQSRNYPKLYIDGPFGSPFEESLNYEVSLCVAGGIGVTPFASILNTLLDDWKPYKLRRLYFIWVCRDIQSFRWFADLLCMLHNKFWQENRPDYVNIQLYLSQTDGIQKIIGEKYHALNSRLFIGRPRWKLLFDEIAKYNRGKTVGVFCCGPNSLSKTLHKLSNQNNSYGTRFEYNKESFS
The target in assay [20] is NADPH oxidase 5 (Homo sapiens) (UniProt Q96PH1). In words: NOX5-dependent H2O2 signal modulators, primary screen, NOX inhibitor project, cell-based, HEK293-NOX5, Amplex Red fluorescence (AID 1161). The settings on record: HEK293-NOX5, ionomycin, 45 min, higher = more signal.
NADPH oxidase 5 (Homo sapiens), sequence (Q96PH1 whole entry, looked up): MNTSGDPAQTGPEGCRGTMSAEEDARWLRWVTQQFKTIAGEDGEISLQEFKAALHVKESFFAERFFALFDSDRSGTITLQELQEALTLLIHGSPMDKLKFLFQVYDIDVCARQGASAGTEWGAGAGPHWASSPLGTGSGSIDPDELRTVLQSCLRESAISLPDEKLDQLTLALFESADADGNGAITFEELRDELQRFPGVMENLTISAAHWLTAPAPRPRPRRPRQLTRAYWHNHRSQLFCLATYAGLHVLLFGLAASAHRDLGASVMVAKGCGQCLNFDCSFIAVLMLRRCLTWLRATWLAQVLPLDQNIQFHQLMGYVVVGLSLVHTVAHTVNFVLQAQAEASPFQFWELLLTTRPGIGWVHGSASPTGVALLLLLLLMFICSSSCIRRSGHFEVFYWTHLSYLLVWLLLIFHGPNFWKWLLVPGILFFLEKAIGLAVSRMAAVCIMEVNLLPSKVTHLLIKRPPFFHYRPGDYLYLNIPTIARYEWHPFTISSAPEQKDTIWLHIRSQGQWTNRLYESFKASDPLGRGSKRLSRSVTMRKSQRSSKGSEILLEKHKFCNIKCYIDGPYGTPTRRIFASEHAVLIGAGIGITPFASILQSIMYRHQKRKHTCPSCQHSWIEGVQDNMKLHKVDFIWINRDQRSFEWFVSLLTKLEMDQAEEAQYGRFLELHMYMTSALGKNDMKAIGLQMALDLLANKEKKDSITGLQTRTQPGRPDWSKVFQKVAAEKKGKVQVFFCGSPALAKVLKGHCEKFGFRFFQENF

Calls of active or inactive are those of the source. Unless noted, the rule behind the calls is not given here.

Regarding `COC(=O)[C@@]1(Cc2ccc(F)cc2)[C@H]2c3cc(C(=O)N4CCCC4)n(CCc4ccc(O)c(O)c4)c3C[C@H]2CN1C(=O)c1ccccc1`, the composite z-score was 1.2 in assay [1]; -0.185 in assay [6]; 1.24 in assay [7]; 0.0585 with Torsin-1A (Homo sapiens) [8]; 0.0389 with Torsin-1A (Homo sapiens) [9]; -0.987 in assay [10]. In [12], the composite z-score was 1.09. Moreover, the z-score in assay [2] was -1.78 (inactive); in assay [3], -0.809 (inactive); in [4], 3.05 (inactive); in [5] it was -0.268 (inactive); in [11] it was -1.04 (inactive); in [13], 2.9 (inactive). Moreover, the z-score in [14] was 0.5 (inactive); in assay [15] it was 0.718 (inactive); in [16], 0.936 (inactive); in assay [17], -0.243; in assay [18], -4.14 (inactive); in assay [19] it was -7.52 (inactive). The compound also came in with a z-score in [20] of -6.63.

As to `C[C@]1(C(=O)NC2CC2)c2ccccc2C(=O)N(Cc2ccccc2)[C@H]1c1ccc(CO)cc1`, the composite z-score in [1] is -0.228; in assay [6], -0.854; in [7], 0.0028; in the assay with Torsin-1A (Homo sapiens) [8], 0.249; in the assay with Torsin-1A (Homo sapiens) [9], -0.489; in assay [10], -1.3. Also, in [12], the composite z-score is -0.147. The z-score was -4.5 (inactive) in [2]; -0.483 (inactive) in [3]; 0.0279 (inactive) in assay [4]; -0.957 (inactive) in assay [5]; 2.07 (inactive) in [11]; 2.84 (inactive) in assay [13]. The z-score is 0.17 (inactive) in assay [14]; 0.475 (inactive) in assay [15]; -0.779 (inactive) in assay [16]; 2.26 in [17]; -0.148 (inactive) in assay [18]; -1.55 (inactive) in assay [19]. Moreover, the z-score in assay [20] was -0.249.

With `C=C(C)C1CCC(C(O)C2C=CC3C(=O)N(C)C(=O)C3N2N2CCCCC2)CC1` (stereo not given), the composite z-score in assay [1] stood at 0.467; in assay [6] it was 1.61; in assay [7], 0.143; in the assay with Torsin-1A (Homo sapiens) [8], 0.476; with Torsin-1A (Homo sapiens) [9], 1.34; in [10], 0.758. Also, in assay [12], the composite z-score worked out at 0.336. The z-score was 0.635 (inactive) in assay [2]; -0.0283 (inactive) in assay [3]; 0.622 (inactive) in assay [4]; 0.924 (inactive) in assay [5]; -1.09 (inactive) in assay [11]; 1.23 (inactive) in assay [13]. The z-score in assay [14] is 0.737 (inactive); in [15], 0.302 (inactive); in assay [16], 1.37 (inactive); in [17], -1.41; in assay [18] it was -0.128 (inactive); in [19], 0.773 (inactive). Moreover, the z-score in assay [20] came to 0.0159.

On to `CN(C)CCCNC(=O)[C@@]1(C)c2ccccc2C(=O)N(Cc2ccccc2)[C@H]1c1ccc(CO)cc1`, for which the composite z-score in assay [1] is 0.0404; in assay [6], -0.324; in assay [7], -0.176; with Torsin-1A (Homo sapiens) [8] it was -0.334; in the assay with Torsin-1A (Homo sapiens) [9], -0.365; in assay [10] it was 0.498. Besides, the composite z-score in assay [12] is -0.146. The z-score in [2] is -1.97 (inactive); in assay [3], 0.329 (inactive); in [4], 0.389 (inactive); in assay [5], 0.261 (inactive); in assay [11], -0.074 (inactive); in [13], 2.17 (inactive). Also, the z-score in assay [14] was 0.426 (inactive); in assay [15], 1.32 (inactive); in assay [16] it was 0.377 (inactive); in assay [17], -0.142; in [18], 0.42 (inactive); in assay [19], -1.25 (inactive). This compound gave a z-score in [20] of 0.6.

On to `O=C(NCC(F)(F)F)[C@@H]1c2ccccc2C(=O)N(Cc2cc(F)cc(C(F)(F)F)c2)[C@H]1c1ccc(CO)cc1`, for which the composite z-score in assay [1] is -0.328; in [6], -1.24; in [7], -0.128; with Torsin-1A (Homo sapiens) [8] it was -1.73; in the assay with Torsin-1A (Homo sapiens) [9] it was -1.22; in assay [10], -1.09. This compound yielded a composite z-score in [12] of 0.0494. Also, the z-score in assay [2] was -1.77 (inactive); in assay [3] it was -1.38 (inactive); in assay [4], -0.529 (inactive); in assay [5], 0.861 (inactive); in [11], 0.319 (inactive); in assay [13], 1.71 (inactive). For the same compound, the z-score in [14] is -0.0966 (inactive); in [15], 1.24 (inactive); in assay [16] it was 0.449 (inactive); in [17], 0.286; in [18] it was 0.898 (inactive); in assay [19], -1.68 (inactive). In assay [20], this compound had a z-score of -1.17.

As to `COCCOC(=O)N1C(=O)[C@@]2(c3cc(C#Cc4ccc(OC)cc4)ccc31)[C@H](C(=O)Nc1nc3ccccc3s1)[C@H]1C(=O)O[C@H](c3ccccc3)[C@H](c3ccccc3)N1[C@@H]2c1ccc(O)cc1`, the composite z-score was determined as 0.472 in assay [1]; 0.768 in assay [6]; 0.266 in assay [7]; 0.198 with Torsin-1A (Homo sapiens) [8]; 0.811 with Torsin-1A (Homo sapiens) [9]; 1.91 in assay [10]. Moreover, the composite z-score in [12] was determined as 0.703. Besides, the z-score in assay [2] is -3.43 (inactive); in assay [3], -1.8 (inactive); in [4], -1.83 (inactive); in [5], 0.673 (inactive); in assay [11] it was 1.05 (inactive); in [13] it was 3.75 (inactive). The z-score in assay [14] was 0.756 (inactive); in assay [15], 1.2 (inactive); in assay [16], 1.22 (inactive); in [17], 0.709; in assay [18] it was 1.49 (inactive); in assay [19] it was -0.118 (inactive). In addition, the z-score in [20] came to 0.791.

In the case of `COc1ccc(CCNC(=O)[C@@H]2c3ccccc3C(=O)N(Cc3cc(C(F)(F)F)cc(C(F)(F)F)c3)[C@H]2c2ccc(CO)cc2)cc1`, the composite z-score in assay [1] is 0.822; in assay [6], 0.915; in assay [7] it was -0.016; with Torsin-1A (Homo sapiens) [8] it was -0.498; in the assay with Torsin-1A (Homo sapiens) [9] it was -0.181; in assay [10], 0.355. In [12], the composite z-score is 0.108. Also, the z-score in assay [2] is -1.41 (inactive); in assay [3] it was 0.703 (inactive); in [4], 0.441 (inactive); in assay [5] it was 0.632 (inactive); in [11], 0.0073 (inactive); in assay [13] it was 4.55 (inactive). In addition, the z-score in assay [14] is 0.383 (inactive); in assay [15] it was 0.767 (inactive); in assay [16], 0.233 (inactive); in assay [17] it was 0.154; in assay [18], -1.75 (inactive); in assay [19], 0.194 (inactive). Also, the z-score in assay [20] was -0.077.

On to `O=C1O[C@H](c2ccccc2)[C@H](c2ccccc2)N2[C@H]1[C@@H](C(=O)O)[C@]1(C(=O)Nc3ccc(C#CC4=CCCCC4)cc31)[C@H]2c1ccc(O)cc1`, for which the composite z-score in [1] was 0.423; in assay [6], -0.0343; in assay [7], -0.157; in the assay with Torsin-1A (Homo sapiens) [8] it was -0.107; with Torsin-1A (Homo sapiens) [9], 0.298; in assay [10] it was 1.22. Also, the composite z-score in assay [12] is -0.242. Moreover, the z-score in [2] is -0.53 (inactive); in [3], 0.608 (inactive); in [4], 1.72 (inactive); in assay [5], 0.945 (inactive); in assay [11], -1.14 (inactive); in [13] it was -2.37 (inactive). The z-score in assay [14] is -0.921 (inactive); in assay [15], -10.4 (active); in [16], -0.451 (inactive); in [17], -0.497; in assay [18], 1.62 (inactive); in assay [19], -3.15 (inactive). The compound further came in with a z-score in assay [20] of -0.32.

(Values after PubChem BioAssay.)
